Source: PubChem BioAssay (National Center for Advancing Translational Sciences (NCATS))
Only some compounds are listed: those with a hit (about 1.1% of all), similar ones and a draw of the others.
AmpC inh no detg = blocks E. coli AmpC beta-lactamase in detergent-free assay; P00811; AmpC nitrocefin hydrolysis, absorbance 480 nm, 0.0001% Triton; Potency, µM (titrated, usually from 57.1 µM), usual class: inhibitors; actives 0.52% (n = 330,000); also: nearly all actives have a fitted effect of over 20% in size
Target sequence (P00811 whole entry, looked up): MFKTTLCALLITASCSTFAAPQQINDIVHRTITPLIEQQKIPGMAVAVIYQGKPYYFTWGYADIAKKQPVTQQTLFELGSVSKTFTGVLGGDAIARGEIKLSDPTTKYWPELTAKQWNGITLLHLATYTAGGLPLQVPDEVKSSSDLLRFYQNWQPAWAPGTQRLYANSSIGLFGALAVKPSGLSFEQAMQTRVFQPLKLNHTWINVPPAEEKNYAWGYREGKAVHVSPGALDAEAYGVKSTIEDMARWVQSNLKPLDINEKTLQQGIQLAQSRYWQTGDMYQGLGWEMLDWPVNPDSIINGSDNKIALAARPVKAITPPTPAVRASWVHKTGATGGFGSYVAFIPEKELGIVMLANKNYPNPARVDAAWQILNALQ
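20 mM phosphate pH 7.0 + 0.01% (detergent screen) or 0.0001% Triton X-100; 5.3 nM AmpC reagent; cpd preinc 15 min RT; nitrocefin (800 uM stock) to start; A480 q20 s × 4 min; Activity was normalised to no-enzyme and no-compound control wells.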
VACV mCherry inh = vaccinia inhibition (mCherry reporter); Vaccinia virus mCherry reporter infection, fluorescence; Potency, µM (doses to about 36.5 µM), hits mostly inhibitors; actives 0.63% (n = 310,000); calls by dose curve; tested in A549 cells; also: nearly all actives have a fitted effect of over 35% in size
AmpC detergent = AmpC beta-lactamase inhibition with detergent present | P00811 | AmpC hydrolysis of nitrocefin, absorbance 480 nm, 0.01% Triton | Potency, µM (doses to about 114 µM), usual class: inhibitors | actives 0.041% (n = 370,000) | AID 485294; also: nearly all actives have a fitted effect of over 25% in size
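AmpC (5.3 nM in the dispensed reagent) in 20 mM phosphate pH 7.0 with 0.01% (detergent screen) or 0.0001% Triton X-100 was preincubated with compounds for 15 min at room temperature. Nitrocefin was then added from an 800 uM solution, and hydrolysis was followed at 480 nm.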
Vaccinia Venus = inhibitors of vaccinia virus (Venus reporter); Vaccinia virus Venus reporter expression, fluorescence; Potency, µM (top dose mostly 36.5 µM), hits mostly inhibitors; actives 0.46% (n = 330,000); calls by dose curve; tested in A549 cells; also: nearly all actives have a fitted effect of over 30% in size
Numbers stand for hits; . = inactive; ? = inconclusive; / = no result given; [ ] = dose if it differs, or a comment. Unless noted, calls follow the shape of the dose curve; as a rule, active = well fitted curve in the direction sought with a large enough effect; inconclusive = small, poorly fitted or top-dose-only effect, or another doubt; inactive = no such curve, though single readings can be large; an effect the other way counts as inactive or inconclusive.

SMILES | AmpC inh no detg | VACV mCherry inh | AmpC detergent | Vaccinia Venus
Clc1cccc(CON/C=N/c2ncnc3sccc23)c1 | . | / | . | ?
CCOc1cccc(CN2CCC(n3cc(C(=O)N4CCCCC4)nn3)CC2)c1O | / | . | / | .
CCN(c1ccccc1)S(=O)(=O)c1cc(C(=O)Nc2ccccc2Cl)ccc1F | . | . | ? | .
COc1ccc(CN2CCOc3ccc(C(O)c4cccnc4)cc3C2)cc1O (stereo unspecified) | / | . | / | .
COc1ccc(/C=N/NC(=S)Nc2ccccc2)cc1COc1ccccc1F | 14µM | / | . | /
COc1cc(CN2CCOc3ccc(CN4CCC(O)(c5cccnc5)CC4)cc3C2)ccc1F | / | . | / | .
O=C(NCc1nnc2n1CCN(Cc1cc3c(cc1Cl)OCO3)CC2)c1cccc(F)c1 | / | . | / | .
COc1ccc(C(=O)N2CCC3(CC2)c2ccccc2[C@@H](NC(=O)c2ccccn2)[C@@H]3OC)c(O)c1 | / | . | / | .
CCN(CC)CCN(C(=O)c1ccc2c(c1)OCCO2)c1nc2cc3c(cc2s1)OCO3 | . | . | . | .
Cc1ccc(-c2nnc(SCC(=O)N3CCCC3)o2)cc1C | . | / | ? | .
Cc1cc(C)c2c(=O)n(CC(=O)N3CCC(N4CCCCC4)CC3)sc2n1 | 20µM | . | 56.2µM | .
NS(=O)(=O)c1ccc(CCNc2ncnc3c2c(-c2ccccc2)cn3-c2ccc(F)cc2)cc1 | 4.5µM | / | . | ?
Cc1cccc(NC(=O)/C=C/c2ccc([N+](=O)[O-])s2)c1 | . | . | . | .
C/C(=N/NC(=O)c1cc2ccccc2cc1O)c1ccco1 | 25µM | / | . | /
COc1ccc2[nH]c3c(c2c1)CCN1C(=O)C(CC(=O)NC/C=C(\C)CCC=C(C)C)C[C@H](C(=O)N2CCOCC2)[C@@]31CCC1CCCC1 (stereo partly specified) | . | 10µM | / | ?
CCC(CC)c1nn2c(N)c(/C=C3\C=Nc4ccccc43)c(=O)nc2s1 | . | .[7.34 µM] | . | .[7.34 µM]
COCCS(=O)(=O)N(Cc1ccc(Br)cc1)[C@@H](C)C(=O)OC | . | ? | / | 7.1µM
O=C(O)CCCCCCNS(=O)(=O)c1ccccc1 | . | / | . | /
Cc1ccc(C(=O)N/N=C/c2c(O)ccc3ccccc23)cn1 | . | 2.24µM | . | ?
CC(C)n1cnc2c(Nc3ccc(F)c(Cl)c3)nc(NCCO)nc21 | . | 10µM | ? | ?
CC(C)Oc1ccc(-c2nc(-c3cccnc3)no2)cc1 | / | . | / | .
COc1cc(Cl)c(C)cc1N1C(=O)[C@@H]2C[C@H]1CN2Cc1ccccn1 | / | . | / | .
O=C(CSc1cccc2cccnc12)N1CCCC1 | . | 11.2µM | . | 11.2µM
CCC1CN(CCNC(=O)c2cc(C(C)C)nn2C)Cc2cc(OC)ccc2O1 (stereo unspecified) | / | . | / | .
Cc1ncc2c(c1CNC(=O)c1ccc3c(c1)OCO3)CCN(C(=O)/C=C/c1ccccc1Cl)C2 | / | . | / | .
SMILES | AmpC inh no detg | VACV mCherry inh | AmpC detergent | Vaccinia Venus
COc1ccc(C(NC(C)=O)c2cc(Cl)c3cccnc3c2O)cc1 (stereo unspecified) | . | / | ? | /
O=S1(=O)CCO[C@H]2CCCC[C@@H]2N1Cc1ccc(Cl)cc1 | / | 10µM | / | ?
NC(=S)N/N=C/C=C/c1ccccc1 | . | 1µM | . | 0.79µM
O=c1c2[nH]c3ccc(F)cc3c2ncn1CCN1CCN(Cc2ccccc2)CC1 | 0.32µM | . | ? | .
N#C/C(=C\c1ccc(Sc2ccc(Cl)cc2)o1)c1nc2ccccc2[nH]1 | 28.2µM | ? | . | .
CC(C)(C)C(=O)OC1=CN(Cc2ccccc2)S(=O)(=O)c2ccccc21 | / | 11µM | . | ?
CN(C)c1c(Cl)cc(/C=C/c2ccnc3ccccc23)cc1Br | / | . | / | .
COC(=O)c1cc(NC(=O)c2cccc(C(F)(F)F)c2)c(=O)oc1C/C=N/OCc1cccc(Cl)c1Cl | 7.9µM | . | . | .
O=C(COC(=O)c1ccccc1C(=O)c1ccc(Cl)c([N+](=O)[O-])c1)NC1CC1 | . | ? | . | 10µM
CN1c2ccccc2C(C)(C)C12C=Nc1c(ccc3ccccc13)O2 (stereo unspecified) | 25.1µM | . | ? | .
COc1ccccc1/C=C/C=N/NC(=O)c1ccc2nc[nH]c2c1 | 20µM | / | . | /
C/C(=N\NC(=O)C12CCC(C)(C(=O)O1)C2(C)C)c1ccccc1O (stereo unspecified) | . | ? | . | .
COc1cccc(-n2c(/C=C/c3ccc(O)c(O)c3)nc3ccccc3c2=O)c1 | 17.8µM | ? | . | .
O=C(COC(=O)CNC(=O)C1CCCCC1)NC1CC1 | / | . | / | .
C=C1C(=O)[C@]23C[C@H]1CCC2[C@@]1(C)C(C[C@@H]3O)[C@](C)(C(=O)OC)CC[C@@H]1O (stereo partly specified) | / | 8.9µM | / | ?
Cc1c(Br)c(O)c(Br)c2sc(=O)oc12 | 20µM | / | . | /
O=C(NCCc1nc2ccccc2n1CCCOc1ccc2ccccc2c1)C1CCCCC1 | / | 3.2µM | / | ?
COc1ccccc1NC(=O)CSc1oc(-c2ccc(F)cc2)nc1S(=O)(=O)c1ccc(Br)cc1 | / | 14µM | . | ?
COc1cc(OC)c(OC)cc1/C=C/c1cc[n+](C)c2ccccc12 | / | . | / | .
